Results on 40 compounds are retold here after PubChem BioAssay (NCI).

SMILES strings stand for the structures. Values joined by “and” are separate entries in the source; they are usually repeats but may differ in a detail not shown here. Equal values may be shown once. This is part of a sample that, as a whole, favours compounds with a hit. Of some 83,000 tested, about 20% had one in any assay.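 Cells were grown in 96-well plates and exposed to the test compound at a single concentration for 48 hours; results are reported as percent growth, with values below 10 considered active.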 Unmarked numbers belong to inactive results. Active and inactive are the calls of the source.

In this test the test system is MDA-MB-468 breast. Briefly: NCI-60 one-dose screen, 48 h (100 = growth as untreated, 0 = no growth, -100 = all killed). To be noted: 10 µM unless noted.
Take `COC(=O)C(C)NS(=O)(=O)/N=C1\NC(=O)NC1=C(Cl)Cl` (stereo not given): the growth is 91.4%. On to `COc1ccc(-c2cc(-c3ccc(N(C)C)cc3)nc(NC(=O)c3cccnc3)n2)cc1`, for which the growth was 106%.

`COc1ccc2nc(Cl)cc(C)c2c1`: the growth was 94.1% and 91.3%.

For the compound `Oc1ccc(Cc2ccccc2Cl)c(O)c1`, the growth is 98.4%. Next, `CCC(O)C(C)(C)C` (stereo not given): 115%. With `CCCCCCCCc1ccc(CCC(N)(CO)CO)cc1`, the growth is -93.1% (active).

Consider `NS(=O)(=O)c1ccccc1NC(=O)Nc1nc2ccccc2s1`, for which the growth was 104%.

`CC(C)(C)c1cc(-n2c(-c3ccc(Cl)cc3)nc3cc(C(=O)Nc4ccc(Cl)cc4)ccc32)n[nH]1`: the growth is 51.7%. Regarding `CCOC(=O)N1CCc2c(sc3c2C(=O)N[C@H](c2ccc(OC)cc2)N3)C1`, the growth was 101%. The value for `OC1(c2ccccc2)c2ccccc2N(c2ccccc2)c2ccc(Cl)cc21` (stereo not given) was -75.3% (active). Consider `COc1ccc(C2NC(=O)C(C#N)c3c2sc2c(F)cccc32)cc1` (stereo not given), for which the growth was 33.7%. `N#CCCN1CCN(CCC#N)C1=S`: the growth was 119%. For the compound `CN(C)c1ccc(-c2c(C#N)c(N)nn2C(=O)c2ccc(NC(=O)c3ccccn3)cc2)cc1`, the growth was 119%. For the compound `O=C(CCC(C(=O)c1ccccc1)c1ccccc1)c1ccccc1` (stereo not given), the growth is 35.9%. Next, `C=C1C(=O)O[C@H]2[C@H]1CC/C(COC(=O)NCc1ccc(Cn3c(=O)sn(-c4ccc(Cl)cc4)c3=O)cc1)=C\CC[C@@]1(C)O[C@@H]21`: 22.6%. Regarding `C#CCOc1cccc(Nc2ncnc3cc(NC(=O)C=C)ccc23)c1`, the growth was -24.9% (active).

Take `CCOc1ccc([C@@H]2[C@@H](Oc3ccccc3)C(=O)N2c2cc(OC)c(OC)c(OC)c2)cc1`: the growth is 29.4%. Next, `CNc1ccccc1C(=O)N/N=C/C=C/c1ccccc1`: 19.8%; `COC(=O)C[Se]C(=O)Cc1c(C)n(C(=O)c2ccc(Cl)cc2)c2ccc(OC)cc12`: -18.4% (active). Next, `CCc1ccc(-c2nnc(COc3ccc(-c4nc5ccc(C)cc5[nH]4)cc3OC)o2)cc1`: 63.1%. On to `CC(=O)Nc1c(Cl)cc2c(c1Cl)Cc1ccccc1-2`, for which the growth is 70.6%. `COc1cc(/C=N/n2cnc3oc(-c4ccccc4)cc3c2=N)cc(CN2CCCCC2)c1O`: the growth was -35.8% (active). Turning to `Cc1cc(=O)oc2cc(Oc3nc(-c4ccccc4)cn4c(-c5ccccc5)cnc34)ccc12`, the growth was 44.2%. Take `CCOC(=S)SCc1ccc(Cl)cc1`: the growth is 106%.

As to `COCCOC(=O)COc1ccc(OC)cc1`, the growth was 95.6%.

For `BrC(Br)(Br)c1cnc2ccccc2n1`, the growth was -24.8% (active). In the case of `Cc1ccc(NC(=O)COC(=O)c2ccc(S(=O)(=O)N3CCCCCC3)cc2)cc1`, the growth was 92.9%. As for `COC(=O)[C@H](C)NC(=O)c1ccc(NC(=O)c2[nH]c(C)c(Cl)c2Cl)c(OCCN)c1`, the growth is 107%. With `COc1ccccc1-[n+]1cc(-c2ccc(-c3ccccc3)cc2)n2c1CCCCC2`, the growth was -23.5% (active). Regarding `O=C1CC2c3cc(-c4cc5ccccc5o4)ccc3CCN2C(=O)N1c1ccccc1` (stereo not given), the growth is 88.4%.

For `CCOC(=O)c1nn(-c2ccccc2)c(=O)c2c(N)c(C#N)c(-c3cccs3)cc12`, the growth is 69.9%. The value for `CCCCC(C#N)C(N)=O` (stereo not given) was 119%. `Clc1ccc2c(N/N=C/c3c[nH]c4ccccc34)ccnc2c1`: the growth was -75.9% (active). Take `CCCCCCCC(C)NCCO` (stereo not given): the growth was 104%. Turning to `O=c1c2ccccc2n2cnc3ccc(Cl)c1c32`, the growth was 79.1%.

Turning to `COC(=O)[C@@]1(C)CC[C@]2(C)CC[C@]3(C)C(=CC(=O)[C@@H]4[C@@]5(C)Cc6c(n(CC#CCN7CCN(C)CC7)c7ccccc67)C(C)(C)[C@@H]5CC[C@]43C)[C@@H]2C1`, the growth was 69.1%.

For `CN(C)c1cccc2c(S(=O)(=O)N[C@H]3CC[C@H]4[C@@H]5CCc6cc(O)ccc6[C@H]5CC[C@]34C)cccc12`, the growth is 34.5%. Consider `C#CCOc1ccc2ncnc(N3CCC(NC(=O)CCl)CC3)c2c1`, for which the growth is 15.4% [8.25 µM]. Next, `Cc1cc(Nc2ccc3c(c2)OCO3)c2cc3c(cc2n1)OCO3`: 26.5%.

As to `O=[N+]([O-])c1ccc(/C=C/C2(CCl)OCCO2)cc1`, the growth was 108%.
